Test results: the supplement of paper PMC11732987, “Enantioselective OTUD7B fragment discovery through chemoproteomics screening and high-throughput optimisation” (Communications Chemistry, 2025)

Key:
Test in all cases: log2 ratio of Biotin-Ahx-Ub-VS probe labelling (fragment/DMSO); higher = less target engagement (more negative = stronger competition), active = hit call of the paper (q ≤ 0.05, log2 ratio ≤ -1)
Conditions in all cases: compound concentration: 200 uM; treatment time: 3 h
[1] = molecular target: T1, ALG13 (UniProt Q9NP73)
T1 sequence (whole entry): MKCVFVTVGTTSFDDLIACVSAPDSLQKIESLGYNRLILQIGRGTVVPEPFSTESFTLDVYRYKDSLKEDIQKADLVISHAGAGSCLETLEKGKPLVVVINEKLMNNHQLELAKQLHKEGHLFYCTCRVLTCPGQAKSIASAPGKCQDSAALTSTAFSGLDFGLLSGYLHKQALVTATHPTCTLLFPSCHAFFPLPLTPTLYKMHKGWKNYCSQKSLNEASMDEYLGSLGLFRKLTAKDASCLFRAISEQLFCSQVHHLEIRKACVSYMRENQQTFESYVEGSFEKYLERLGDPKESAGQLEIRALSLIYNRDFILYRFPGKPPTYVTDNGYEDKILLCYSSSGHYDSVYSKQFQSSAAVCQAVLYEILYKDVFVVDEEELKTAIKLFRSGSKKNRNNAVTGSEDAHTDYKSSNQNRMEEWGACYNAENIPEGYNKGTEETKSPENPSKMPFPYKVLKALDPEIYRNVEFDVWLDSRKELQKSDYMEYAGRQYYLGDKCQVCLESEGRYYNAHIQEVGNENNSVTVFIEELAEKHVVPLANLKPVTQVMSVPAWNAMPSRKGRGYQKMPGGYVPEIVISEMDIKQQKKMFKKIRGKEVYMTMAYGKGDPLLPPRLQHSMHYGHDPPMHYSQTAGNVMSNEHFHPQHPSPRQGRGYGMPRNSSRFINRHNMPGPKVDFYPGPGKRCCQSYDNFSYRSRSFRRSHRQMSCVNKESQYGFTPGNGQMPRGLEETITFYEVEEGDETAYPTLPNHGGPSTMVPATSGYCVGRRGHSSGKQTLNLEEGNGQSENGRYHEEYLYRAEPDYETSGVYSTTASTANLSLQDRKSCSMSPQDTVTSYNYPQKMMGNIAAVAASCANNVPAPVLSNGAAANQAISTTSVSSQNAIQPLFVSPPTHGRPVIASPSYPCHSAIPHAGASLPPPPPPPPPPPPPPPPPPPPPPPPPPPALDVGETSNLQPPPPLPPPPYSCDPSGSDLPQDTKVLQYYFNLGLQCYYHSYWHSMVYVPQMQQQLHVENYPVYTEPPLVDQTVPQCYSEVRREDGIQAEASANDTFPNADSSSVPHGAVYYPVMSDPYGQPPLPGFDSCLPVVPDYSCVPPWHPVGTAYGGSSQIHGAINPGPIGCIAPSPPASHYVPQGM
Procedure, shortened: (§1)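 Each value is an average log2 ratio of fragment to vehicle, tested by unpaired t-test. The underlying Spectronaut label-free quantities were global-median-normalised, and only proteins with ≥2 unique peptides were included. Triplicate HEK293T lysate samples (495 µg) were exposed to fragment at 200 µM or vehicle for 3 h, then to Biotin-Ahx-Ub-VS at 0.5 µM final for 1 h, before NeutrAvidin enrichment of labelled DUBs, LysC and trypsin digestion, and diaPASEF LC-MS/MS.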

[2] = molecular target: ATXN3 (UniProt P54252)
ATXN3, sequence (P54252 whole entry): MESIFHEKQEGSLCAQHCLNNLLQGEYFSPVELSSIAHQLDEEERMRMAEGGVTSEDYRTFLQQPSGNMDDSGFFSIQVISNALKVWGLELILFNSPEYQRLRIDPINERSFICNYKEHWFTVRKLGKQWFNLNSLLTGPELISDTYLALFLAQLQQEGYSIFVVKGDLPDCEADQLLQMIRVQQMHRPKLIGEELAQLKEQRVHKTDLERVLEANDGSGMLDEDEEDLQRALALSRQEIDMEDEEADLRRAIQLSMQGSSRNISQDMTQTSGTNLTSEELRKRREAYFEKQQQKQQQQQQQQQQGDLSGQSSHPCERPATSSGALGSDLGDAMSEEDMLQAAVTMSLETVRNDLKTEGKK
Procedure, shortened: as §1

[3] = molecular target: T2, BAP1 (UniProt Q92560)
T2 sequence (whole entry): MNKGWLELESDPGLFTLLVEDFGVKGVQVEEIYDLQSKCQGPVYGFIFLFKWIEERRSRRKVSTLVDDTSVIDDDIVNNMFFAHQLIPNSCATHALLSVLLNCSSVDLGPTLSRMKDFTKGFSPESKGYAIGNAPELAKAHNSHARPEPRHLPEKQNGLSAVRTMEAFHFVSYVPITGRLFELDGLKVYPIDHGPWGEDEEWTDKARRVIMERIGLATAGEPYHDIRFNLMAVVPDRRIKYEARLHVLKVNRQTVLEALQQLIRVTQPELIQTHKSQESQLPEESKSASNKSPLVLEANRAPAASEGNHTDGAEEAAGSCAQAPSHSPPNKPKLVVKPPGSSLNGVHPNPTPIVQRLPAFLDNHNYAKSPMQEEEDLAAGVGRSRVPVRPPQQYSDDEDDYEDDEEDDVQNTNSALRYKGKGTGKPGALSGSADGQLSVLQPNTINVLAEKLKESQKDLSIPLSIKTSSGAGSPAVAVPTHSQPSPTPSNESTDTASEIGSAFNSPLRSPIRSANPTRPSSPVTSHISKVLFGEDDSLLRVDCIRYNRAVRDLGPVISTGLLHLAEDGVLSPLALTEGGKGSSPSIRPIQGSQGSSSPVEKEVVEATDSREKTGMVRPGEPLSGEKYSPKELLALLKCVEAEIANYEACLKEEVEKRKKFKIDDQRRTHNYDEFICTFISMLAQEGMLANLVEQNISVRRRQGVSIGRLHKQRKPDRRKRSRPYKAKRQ
Procedure, shortened: as §1

[4] = molecular target: EIF3F (UniProt O00303)
EIF3F, sequence (O00303 whole entry): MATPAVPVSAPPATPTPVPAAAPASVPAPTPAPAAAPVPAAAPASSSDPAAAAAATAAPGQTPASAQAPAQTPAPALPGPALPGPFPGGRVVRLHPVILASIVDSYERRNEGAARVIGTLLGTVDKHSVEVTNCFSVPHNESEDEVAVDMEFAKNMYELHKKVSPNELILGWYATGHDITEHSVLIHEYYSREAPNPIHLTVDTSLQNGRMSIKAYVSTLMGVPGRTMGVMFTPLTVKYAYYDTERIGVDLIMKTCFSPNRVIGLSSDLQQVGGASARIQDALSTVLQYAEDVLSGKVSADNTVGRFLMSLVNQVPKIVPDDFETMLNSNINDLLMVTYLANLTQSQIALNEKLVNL
Procedure, shortened: as §1

[5] = molecular target: EIF3H (UniProt O15372)
EIF3H, sequence (O15372 whole entry): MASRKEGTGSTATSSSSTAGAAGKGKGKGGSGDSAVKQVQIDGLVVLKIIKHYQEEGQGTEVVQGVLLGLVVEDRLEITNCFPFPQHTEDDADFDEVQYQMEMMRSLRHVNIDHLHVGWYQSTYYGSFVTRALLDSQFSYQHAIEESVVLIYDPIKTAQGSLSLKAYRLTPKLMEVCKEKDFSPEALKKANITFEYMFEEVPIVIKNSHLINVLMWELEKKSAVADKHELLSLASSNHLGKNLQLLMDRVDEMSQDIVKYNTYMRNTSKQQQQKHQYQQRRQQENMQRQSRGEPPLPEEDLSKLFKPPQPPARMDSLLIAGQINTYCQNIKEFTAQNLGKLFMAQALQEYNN
Procedure, shortened: as §1

[6] = molecular target: T3, FAM105A (UniProt Q9NUU6)
T3 sequence (whole entry): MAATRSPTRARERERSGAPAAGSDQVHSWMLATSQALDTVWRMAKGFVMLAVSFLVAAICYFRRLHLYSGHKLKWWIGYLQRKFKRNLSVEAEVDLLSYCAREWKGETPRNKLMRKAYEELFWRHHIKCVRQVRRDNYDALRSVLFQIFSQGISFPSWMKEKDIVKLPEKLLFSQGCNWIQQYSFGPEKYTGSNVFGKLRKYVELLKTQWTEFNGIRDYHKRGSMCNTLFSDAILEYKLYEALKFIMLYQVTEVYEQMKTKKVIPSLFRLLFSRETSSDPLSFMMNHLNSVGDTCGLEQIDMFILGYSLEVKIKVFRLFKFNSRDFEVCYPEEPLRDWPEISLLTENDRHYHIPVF
Procedure, shortened: as §1

[7] = molecular target: OTUB1 (UniProt Q96FW1)
OTUB1, sequence (Q96FW1 whole entry): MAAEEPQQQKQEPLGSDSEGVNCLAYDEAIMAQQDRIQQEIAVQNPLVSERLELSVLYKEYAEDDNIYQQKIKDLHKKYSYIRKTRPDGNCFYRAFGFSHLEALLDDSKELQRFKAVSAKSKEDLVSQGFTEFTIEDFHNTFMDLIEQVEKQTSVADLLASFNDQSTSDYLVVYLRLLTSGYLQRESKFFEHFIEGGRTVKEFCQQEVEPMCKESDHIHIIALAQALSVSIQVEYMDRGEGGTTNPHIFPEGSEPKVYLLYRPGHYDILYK
Procedure, shortened: as §1

[8] = molecular target: T4, OTUD4 (UniProt Q01804)
T4 sequence (whole entry): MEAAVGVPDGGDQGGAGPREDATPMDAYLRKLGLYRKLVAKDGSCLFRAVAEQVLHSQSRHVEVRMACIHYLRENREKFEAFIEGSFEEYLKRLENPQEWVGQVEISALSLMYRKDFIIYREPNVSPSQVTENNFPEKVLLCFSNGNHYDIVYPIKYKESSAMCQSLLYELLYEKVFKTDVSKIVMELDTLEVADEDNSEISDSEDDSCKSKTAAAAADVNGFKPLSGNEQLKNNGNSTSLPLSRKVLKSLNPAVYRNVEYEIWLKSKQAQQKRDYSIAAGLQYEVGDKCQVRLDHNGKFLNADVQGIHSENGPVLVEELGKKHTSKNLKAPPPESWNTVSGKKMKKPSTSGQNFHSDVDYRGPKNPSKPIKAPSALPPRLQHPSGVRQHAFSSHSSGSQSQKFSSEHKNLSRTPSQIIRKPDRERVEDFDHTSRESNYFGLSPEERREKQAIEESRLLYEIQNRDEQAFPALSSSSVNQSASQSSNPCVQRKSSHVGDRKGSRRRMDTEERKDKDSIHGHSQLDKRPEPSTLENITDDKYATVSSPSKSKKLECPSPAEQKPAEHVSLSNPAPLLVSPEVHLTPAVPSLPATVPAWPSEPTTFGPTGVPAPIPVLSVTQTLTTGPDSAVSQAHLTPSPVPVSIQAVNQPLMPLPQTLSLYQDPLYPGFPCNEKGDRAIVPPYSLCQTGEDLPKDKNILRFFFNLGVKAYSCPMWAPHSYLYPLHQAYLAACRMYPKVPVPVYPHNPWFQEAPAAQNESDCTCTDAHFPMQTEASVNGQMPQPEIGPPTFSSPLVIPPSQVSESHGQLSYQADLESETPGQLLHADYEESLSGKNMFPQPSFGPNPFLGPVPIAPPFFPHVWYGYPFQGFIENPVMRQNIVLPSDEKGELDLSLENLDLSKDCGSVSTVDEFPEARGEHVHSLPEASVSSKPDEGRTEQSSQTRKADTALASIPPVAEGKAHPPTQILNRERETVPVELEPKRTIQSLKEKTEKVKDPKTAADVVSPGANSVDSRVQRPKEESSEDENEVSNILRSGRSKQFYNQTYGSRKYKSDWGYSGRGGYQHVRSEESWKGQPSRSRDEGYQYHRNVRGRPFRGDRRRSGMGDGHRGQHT
Procedure, shortened: as §1

[9] = molecular target: T5, OTUD5 (UniProt Q96G74)
T5 sequence (whole entry): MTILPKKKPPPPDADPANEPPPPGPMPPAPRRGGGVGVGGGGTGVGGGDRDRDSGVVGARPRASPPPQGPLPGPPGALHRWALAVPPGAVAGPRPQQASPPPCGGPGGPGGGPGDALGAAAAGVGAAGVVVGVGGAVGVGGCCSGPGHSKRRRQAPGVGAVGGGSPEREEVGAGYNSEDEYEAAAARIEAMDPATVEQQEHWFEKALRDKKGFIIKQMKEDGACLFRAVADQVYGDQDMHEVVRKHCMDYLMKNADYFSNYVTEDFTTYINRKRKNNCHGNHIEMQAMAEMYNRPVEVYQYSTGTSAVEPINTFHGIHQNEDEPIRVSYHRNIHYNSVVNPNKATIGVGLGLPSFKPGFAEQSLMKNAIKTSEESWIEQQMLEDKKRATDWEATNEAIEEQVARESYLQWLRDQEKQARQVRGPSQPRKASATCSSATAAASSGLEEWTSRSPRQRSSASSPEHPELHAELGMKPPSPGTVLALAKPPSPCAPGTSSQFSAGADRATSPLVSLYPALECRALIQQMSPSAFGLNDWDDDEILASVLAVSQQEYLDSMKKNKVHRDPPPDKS
Procedure, shortened: as §1

Measured: log2 ratio of Biotin-Ahx-Ub-VS probe labelling

Cc1noc(C)c1CNC(=O)CCl
active: [3] -2.03
inactive: [1] -0.968 | [2] -0.884 | [4] -0.561 | [5] 0.0244 | [6] 0.341 | [7] -0.618 | [8] -0.737 | [9] -0.764
